# Results from PubChem BioAssay (Tox21).
# Results filed as inconclusive are left out. Where a call stands in place of a potency, no number is given. The source made the active and inactive calls. Calls follow the shape of the dose curve; as a rule, active = well fitted activation curve with a large enough effect in the repeat runs; inconclusive = weak or mixed curves; inactive = flat fitted curve, though single readings scatter.
# Test: A CellTox Green Cytotoxicity Assay to monitor cytotoxicity in HepG2 cells - 16 hour (AID 1224876); also: nearly all actives have a fitted effect of over 45% in size
# Settings: CellTox Green fluorescence; series mostly up to 76.8 µM
# Description: National Center for Advancing Translational Sciences [NCATS]
# NIH Chemical Genomics Center [NCGC]
# U.S. Environmental Protection Agency [EPA]
# National Institutes of Environmental Health Sciences [NIEHS]
# National Toxicology Program [NTP]
# Cell-based models are critical for drug discovery. Determining the natural cytotoxic effects resulting from test compounds is an essential research activity. A CellTox Green Cytotoxicity Assay to monitor cytotoxicity in real time of continues cell culture during 40 hours of the compound treatment was used to screen Tox21 10K library compounds in HepG2 cells. CellTox Green Cytotoxicity Assay is a nonlytic, homogeneous, biofluorescent method to measure cytotoxicity in cell culture after experimental manipulation. The assay system uses a proprietary asymmetric cyanine dye that is excluded from viable cells but preferentially stains the dead cell's DNA. […] Viable cells produce no appreciable increases in fluorescence. Therefore, the fluorescence signal produced by the binding interaction with dead cell DNA is proportional to cytotoxicity.
# The mixture of HepG2 cell suspension and reagents were dispensed at 600cells/6 ul/well in 1536-well tissue culture treated black solid bottom plates using a Multidrop dispenser. After the assay plates were incubated at a 37 C/5% CO2 incubator for 5 hours, 23 nL of compounds dissolved in DMSO, positive and negative controls was transferred to the assay plate by a pintool work station. The plates were incubated at 37 C for 40 hours. The fluorescence intensity were measured at 0h, 8h, 16h, 24h, 32h and 40h time points using ViewLux plate reader during compound treatment.
row,Compound,Potency
1,CCCCOCCOCCOC(=O)CCCCC(=O)OCCOCCOCCCC,inactive
2,CC#C[C@]1(O)CC[C@H]2[C@@H]3CCC4=CC(=O)CCC4=C3[C@@H](c3ccc(N(C)C)cc3)C[C@@]21C,inactive
3,O=[N+]([O-])c1cc(N(CCO)CCO)ccc1NCCO,inactive
4,CN(CCOc1ccc(CC2SC(=O)NC2=O)cc1)c1ccccn1 (stereo not given),inactive
5,CC(=O)[C@@]1(O)CC[C@H]2[C@@H]3CCC4=CC(=O)CC[C@]4(C)[C@H]3CC[C@@]21C,inactive
6,NCCNCCNCCNCCN,inactive
7,CCCCCCOC(C)=O,inactive
8,CC1(C)CC(N=C=O)CC(C)(CN=C=O)C1 (stereo not given),inactive
9,CC1=C(/C=C/C(C)=C/C=C/C(C)=C/CO)C(C)(C)CCC1,inactive
10,C=C1C2CCC(C2)C1(C)C (stereo not given),inactive
11,CCCCCCC(C)(C)S,inactive
12,CCCCCCCCCCCCOCC1CO1 (stereo not given),inactive
13,NS(=O)(=O)c1cc2c(cc1Cl)NC=NS2(=O)=O,inactive
14,Oc1ccc(OCc2ccccc2)cc1,inactive
15,Oc1ccc2ccccc2c1N=Nc1ccccc1,inactive
16,OCC1CCCO1 (stereo not given),inactive
17,CNC[C@H](O)[C@@H](O)[C@H](O)[C@H](O)CO,inactive
18,OC[C@@H](O)[C@@H](O)[C@H](O)[C@@H](O)CO,inactive
19,Cc1ccc(C(=O)O)o1,inactive
20,Oc1c(Cl)cc(Cl)c(Cl)c1Cl,inactive

row,Compound,Potency
1,C=CC(=O)OCCCCCCCC(C)C,inactive
2,CC1=C(CC(=O)O)c2cc(F)ccc2/C1=C\c1ccc(S(C)=O)cc1 (stereo not given),inactive
3,O=S(=O)(O)c1cc(S(=O)(=O)O)c2c(N=Nc3ccccc3)c(O)ccc2c1,inactive
4,Cc1ccc(N)c(S(=O)(=O)O)c1,inactive
5,Oc1ccc2ccccc2c1,inactive
6,O=S(=O)(Oc1ccc(Cl)cc1Cl)c1ccccc1,inactive
7,COCC(=O)O,inactive
8,O=S(=O)(O)CCS,inactive
9,C=C(C#N)C(=O)OCC,inactive
10,Cc1cc(O)c2c(c1)C(=O)c1cc(O)cc(O)c1C2=O,inactive
11,CCCCC/C=C\C/C=C\CCCCCCCC(=O)OC,inactive
12,O=C(O)c1cc(-c2ccccc2)nc2ccccc12,inactive
13,ClC1=C(Cl)C(Cl)(Cl)C(Cl)=C1Cl,inactive
14,NC(=O)NNc1ccccc1,inactive
15,O=C1N=C(O)CN1/N=C/c1ccc(-c2ccc([N+](=O)[O-])cc2)o1,inactive
16,CC(=O)Nc1ccc(C(=O)O)cc1,inactive
17,COC(=O)c1ccc(C(=O)OC)cc1,inactive
18,S=c1nc[nH]c2nc[nH]c12,inactive
19,CCc1ccccc1O,inactive
20,O=C1O[C@H](CO)[C@@H](O)[C@H](O)[C@H]1O,inactive
